From PubChem BioAssay (EPA / NIEHS) come the findings set out here.

What is called AC50 is the concentration giving half of the maximal activity seen.

Test [1] has as its target Bile acid receptor (Homo sapiens) (UniProt Q96RI1). Briefly: ATG_FXR_TRANS: Attagene TRANS-FACTORIAL HepG2 Assay for Farnesoid X Receptor (FXR) (AID 2282979; active means hit-call score of the fitted dose curve at least 0.9, where 1 is the maximum;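 further: hits raise reporter mRNA above DMSO so AC50 marks FXR activation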). The settings on record: HepG2 Attagene TRANS FXR-GAL4 reporter transcription. The method in brief:
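Transient transfection of HepG2 with multiplexed GAL4-UAS reporter units; exogenous FXR-GAL4 chimera. Dose 24 h → TriZol RNA → oligo(dT) RT → PCR, 6-FAM primer extension, HpaI cut → CE. Gain vs DMSO.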

Test [2] can be described thus: ATG_M_06_TRANS: Attagene TRANS-FACTORIAL HepG2 Assay for M06 Transcription Factor (Internal Marker) (AID 2282983; active means hit-call score of the fitted dose curve at least 0.9, where 1 is the maximum;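 further: reporter transcript level by RT-PCR then capillary electrophoresis fluorescence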). The settings on record: HepG2 Attagene TRANS M06 internal marker reporter. Put shortly:
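Background control endpoint: reporter mRNA from transiently transfected HepG2 after 24 h dosing, detected by RT-PCR with capillary electrophoresis fluorescence. Analysed for gain versus DMSO.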

Test [3] is described as follows: ATG_M_32_TRANS: Attagene TRANS-FACTORIAL HepG2 Assay for M32 Transcription Factor (Internal Marker) (AID 2282984; active means hit-call score of the fitted dose curve at least 0.9, where 1 is the maximum;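 further: transcript level of a background control reporter unit measured by RT-PCR and capillary electrophoresis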). The following applies: HepG2 Attagene TRANS M32 internal marker reporter. The method in brief: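 Read-out: fluorescent reporter cDNA fragments resolved by capillary electrophoresis after RT-PCR of total RNA. Transfected HepG2 cells were exposed to chemical for 24 h. Activity scored in the positive direction relative to DMSO.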

Test [4] has as its target Transcriptional activator Myb (Homo sapiens) (UniProt P10242). Briefly: ATG_Myb_CIS: Attagene CIS-FACTORIAL HepG2 Assay for human Myeloblastosis (Myb) Proto-Oncogene Transcription Factor (AID 2282986). The following applies: HepG2 Attagene CIS-FACTORIAL Myb reporter transcription; actives raise or lower the signal. Put shortly: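 Using HepG2 liver cells bearing transiently transfected cis-promoter reporter constructs, the assay measures induction or loss of reporter mRNA after 24 hours of dosing. Detection used fluorescently labeled RT-PCR products separated by capillary electrophoresis.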

The target in test [5] is Nuclear respiratory factor 1 (Homo sapiens) (UniProt Q16656). The test can be described thus: ATG_NRF1_CIS: Attagene CIS-FACTORIAL HepG2 Assay for human Nuclear Respiratory Factor 1 (NRF1) Orphan Gene (AID 2282987). The following applies: HepG2 NRF1 cis-element reporter, Attagene multiplex; actives raise or lower the signal. The method in brief:
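Reporter mRNA induction or loss in HepG2 cells after 24 h dosing; cis-regulated reporter constructs report endogenous transcription-factor activity. Quantified by RT-PCR/capillary electrophoresis fluorescence, DMSO-referenced.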

Test [6] is described as follows: ATG_NFI_CIS: Attagene CIS-FACTORIAL HepG2 Assay for human Nuclear Factor I (NFI) (AID 2282989). The following applies: HepG2 cis-regulatory reporter, NFI response element transcription; actives raise or lower the signal. The method in brief:
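Cells: human liver HepG2, transiently transfected with promoter-regulated reporter transcription units. Exposure 24 h. Detection: fluorescent RT-PCR products separated by capillary electrophoresis, normalised to DMSO negative control.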

Test [7] concerns the target Myc proto-oncogene protein (Homo sapiens) (UniProt P01106). The test can be described thus: ATG_Myc_CIS: Attagene CIS-FACTORIAL HepG2 Assay for human Myelocytomatosis (Myc) Proto-Oncogene Transcription Factor (AID 2282990). The following applies: HepG2, Attagene cis-reporter transcription factor activity; actives raise or lower the signal. The method in brief:
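Read-out: fluorescent reporter mRNA fragments resolved by capillary electrophoresis after RT-PCR. Human HepG2 liver cells carried transfected cis-element reporter units and were dosed for 24 h. Gain or loss of signal fitted relative to DMSO baseline.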

Test [8] can be described thus: ATG_NF_kB_CIS: Attagene CIS-FACTORIAL HepG2 Assay for human Nuclear Factor Kappa B (NF-kB) (AID 2282991). The settings on record: HepG2 Attagene cis-factorial NF-kB reporter mRNA; actives raise or lower the signal. The method in brief: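 DMSO served as negative control and baseline for bidirectional curve fitting. Transiently transfected HepG2 cells were dosed for 24 h, then reporter transcripts were measured by RT-PCR with capillary electrophoresis detection.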

Test [9] can be described thus: ATG_NRF2_ARE_CIS: Attagene CIS-FACTORIAL HepG2 Assay for human Nuclear Factor Erythroid 2 Related Factor 2 (NFR2) response to Antioxidant Response Elements (ARE) (AID 2282992).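 On AC50: reporter mRNA level measured by RT-PCR and capillary electrophoresis fluorescence.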 The following applies: HepG2 Attagene ARE/NRF2 reporter, transcription factor activity; actives raise or lower the signal. Put shortly:
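Fluorescence intensity of reporter-specific cDNA fragments, separated by capillary electrophoresis, reflects mRNA induction in transfected HepG2 cells at 24 h. Activity is fitted bidirectionally, DMSO serving as baseline.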

A short description of test [10]: ATG_Oct_MLP_CIS: Attagene CIS-FACTORIAL HepG2 Assay for human Octamer-Binding Transcription Factor (Oct) (AID 2282993). The settings on record: HepG2 Attagene cis-factorial Oct reporter, mRNA; actives raise or lower the signal. The method in brief:
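HepG2, transient MRTU transfection, cis promoter elements; 24 h dosing; RT-PCR/CE fluorescence read-out of reporter mRNA; fit both directions vs DMSO.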

Test [11] has as its target Cellular tumor antigen p53 (Homo sapiens) (UniProt P04637). Briefly: ATG_p53_CIS: Attagene CIS-FACTORIAL HepG2 Assay for human p53 Transcription Factor (AID 2282994). The settings on record: HepG2 p53 cis-element reporter, Attagene mRNA; actives raise or lower the signal. The method in brief: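 Transiently transfected HepG2 (multiple cis reporter transcription units); exposure 24 h; reporter RNA via RT-PCR, 6-FAM extension, 2 h HpaI digest at 37 C, CE detection; DMSO baseline.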

Test [12] can be described thus: BSK_3C_TissueFactor: BioMAP Diversity Plus: 3C Assay for Tissue Factor Biomarker Activity (AID 2282997). The settings on record: BioMAP 3C HUVEC, tissue factor biomarker readout; actives raise or lower the signal. Put shortly:
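After a 24 h chemical exposure of primary human umbilical vein endothelial cells, Tissue Factor levels were quantified by ELISA.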

A short description of test [13]: BSK_3C_uPAR: BioMAP Diversity Plus: 3C Assay for Urokinase-type plasminogen activator receptor (uPAR) Biomarker Activity (AID 2282998). The settings on record: BioMAP 3C HUVEC, uPAR biomarker ELISA; actives raise or lower the signal. Put shortly:
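A multiplexed primary-cell system built on human umbilical vein endothelium was used, with chemical present for 24 h before reading. Cell-surface uPAR was detected by ELISA; signal change in either direction counted against DMSO.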

Test [14] concerns the target Estrogen-related receptor gamma (Homo sapiens) (UniProt P62508). The test can be described thus: ATG_ERRg_TRANS: Attagene TRANS-FACTORIAL HepG2 Assay for human Estrogen-Related Receptor gamma (ERRg) (AID 2282977; active means hit-call score of the fitted dose curve at least 0.9, where 1 is the maximum;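 further: hits increase reporter signal over DMSO so potencies reflect activators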). The settings on record: HepG2 Attagene TRANS reporter, ERRg transactivation. Put shortly:
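Readout: fluorescent reporter-mRNA fragments resolved by capillary electrophoresis after RT-PCR and HpaI cut. Cells: transiently transfected HepG2 carrying GAL4-UAS reporters driven by exogenous NR-Gal4 chimeras, dosed 24 h. Activity fitted upward relative to DMSO baseline.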

Test [15] addresses Nuclear receptor subfamily 4 group A member 2 (Homo sapiens) (UniProt P43354). Briefly: ATG_NURR1_TRANS: Attagene TRANS-FACTORIAL HepG2 Assay for human Nuclear Receptor Related Protein 1 (NURR1) (AID 2282985; active means hit-call score of the fitted dose curve at least 0.9, where 1 is the maximum). The settings on record: HepG2 Attagene TRANS reporter, mRNA readout. The method in brief:
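Read-out: reporter mRNA induction by RT-PCR plus capillary electrophoresis with fluorescence detection, after 24 h dosing of transfected HepG2 cells. Exogenous NR-Gal4 chimera activity drives GAL4-UAS reporter; activity fitted upward versus DMSO.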

The nature of test [16]: BSK_4H_Eotaxin3: BioMAP Diversity Plus: 4H Assay for Eotaxin 3 Biomarker Activity (AID 2283000).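 Further: CCL26 protein level quantified by ELISA in parallel with SRB cytotoxicity check.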 The following applies: primary human endothelial cells (HUVEC); actives raise or lower the signal. The method in brief:
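Chemicals were added to human umbilical vein endothelium cultures, and Eotaxin-3 was quantified by ELISA at 24 h. Values were derived by bidirectional fitting with DMSO serving as negative control and activity baseline.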

Test [17] concerns the target Oxysterols receptor LXR-alpha (Homo sapiens) (UniProt Q13133). Briefly: ATG_LXRa_TRANS: Attagene TRANS-FACTORIAL HepG2 Assay for human Liver X Receptor alpha (LXRa) (AID 2282980; active means hit-call score of the fitted dose curve at least 0.9, where 1 is the maximum). The following applies: HepG2 Attagene TRANS reporter, LXRa transactivation. Put shortly:
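Transfect HepG2 with GAL4-UAS multiplex reporter constructs (TRANS format, chimeric receptor-GAL4); treat 24 h; extract RNA, reverse-transcribe, PCR-amplify, FAM-label, HpaI-digest; resolve fragments by capillary electrophoresis. Upward response vs DMSO.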

The target in test [18] is Oxysterols receptor LXR-beta (Homo sapiens) (UniProt P55055). Briefly: ATG_LXRb_TRANS: Attagene TRANS-FACTORIAL HepG2 Assay for human Liver X Receptor beta (LXRb) (AID 2282981; active means hit-call score of the fitted dose curve at least 0.9, where 1 is the maximum). The settings on record: HepG2 Attagene TRANS GAL4-LXRb reporter, mRNA. The method in brief:
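Readout: fluorescent reporter mRNA fragments resolved by capillary electrophoresis after RT-PCR. System: transiently transfected human HepG2, exogenous LXRb-Gal4 chimera driving GAL4-UAS reporter, 24 h dosing. Activity fitted upward against DMSO baseline.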

Several values for one entry are separate records, joined by “and”; a condition that tells them apart may be missing. Equal entries are not always repeated. Records with an inconclusive call do not appear. Where a structure was tested more than once in an assay, its records may differ in their call. Activity calls are given as the source filed them. How the source made its calls, unless noted: active means hit-call score of the fitted dose curve at least 0.9, where 1 is the maximum; inactive means score below 0.9.

Nuclear respiratory factor 1 (Homo sapiens), sequence (Q16656 whole entry, looked up): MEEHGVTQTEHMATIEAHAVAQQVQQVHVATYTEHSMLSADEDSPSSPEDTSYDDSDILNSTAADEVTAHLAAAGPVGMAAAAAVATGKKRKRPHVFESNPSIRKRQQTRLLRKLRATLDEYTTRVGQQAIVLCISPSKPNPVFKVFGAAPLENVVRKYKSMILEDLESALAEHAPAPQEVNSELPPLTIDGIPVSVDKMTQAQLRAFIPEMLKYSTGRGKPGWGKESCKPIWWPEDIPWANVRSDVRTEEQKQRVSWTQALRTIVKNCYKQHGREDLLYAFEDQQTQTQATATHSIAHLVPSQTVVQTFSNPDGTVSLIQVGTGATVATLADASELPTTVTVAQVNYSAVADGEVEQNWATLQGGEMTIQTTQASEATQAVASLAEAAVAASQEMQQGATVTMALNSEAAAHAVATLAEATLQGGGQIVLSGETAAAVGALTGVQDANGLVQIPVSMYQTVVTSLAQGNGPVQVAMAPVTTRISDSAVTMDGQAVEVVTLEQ
Estrogen-related receptor gamma (Homo sapiens), sequence (P62508 whole entry, looked up, the tested form may be a part): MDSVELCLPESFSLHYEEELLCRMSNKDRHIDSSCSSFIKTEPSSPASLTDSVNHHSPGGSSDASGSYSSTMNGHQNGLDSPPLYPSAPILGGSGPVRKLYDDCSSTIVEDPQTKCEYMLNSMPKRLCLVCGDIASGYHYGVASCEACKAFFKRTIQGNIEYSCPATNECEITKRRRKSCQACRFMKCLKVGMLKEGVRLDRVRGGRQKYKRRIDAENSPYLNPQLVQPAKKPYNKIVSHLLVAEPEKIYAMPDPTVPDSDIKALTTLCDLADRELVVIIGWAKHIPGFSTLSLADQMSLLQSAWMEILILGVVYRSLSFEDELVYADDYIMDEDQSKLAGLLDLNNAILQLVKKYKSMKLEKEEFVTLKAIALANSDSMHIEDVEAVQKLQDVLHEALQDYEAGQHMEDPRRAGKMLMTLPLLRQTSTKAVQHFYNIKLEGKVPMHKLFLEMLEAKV
Oxysterols receptor LXR-beta (Homo sapiens), sequence (P55055 whole entry, looked up, the tested form may be a part): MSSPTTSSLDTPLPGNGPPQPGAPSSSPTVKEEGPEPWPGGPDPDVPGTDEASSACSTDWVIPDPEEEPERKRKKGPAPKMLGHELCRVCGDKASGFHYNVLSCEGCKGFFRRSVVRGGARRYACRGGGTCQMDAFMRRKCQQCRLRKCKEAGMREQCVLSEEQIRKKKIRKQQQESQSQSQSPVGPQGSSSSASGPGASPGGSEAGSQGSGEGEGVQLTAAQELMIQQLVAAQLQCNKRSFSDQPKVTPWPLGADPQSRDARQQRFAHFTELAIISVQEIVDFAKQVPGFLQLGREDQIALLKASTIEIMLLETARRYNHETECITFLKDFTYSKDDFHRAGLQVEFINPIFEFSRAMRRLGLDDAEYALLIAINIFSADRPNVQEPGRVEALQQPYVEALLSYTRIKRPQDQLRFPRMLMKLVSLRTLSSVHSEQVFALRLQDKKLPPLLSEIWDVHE
Oxysterols receptor LXR-alpha (Homo sapiens), sequence (Q13133 whole entry, looked up, the tested form may be a part): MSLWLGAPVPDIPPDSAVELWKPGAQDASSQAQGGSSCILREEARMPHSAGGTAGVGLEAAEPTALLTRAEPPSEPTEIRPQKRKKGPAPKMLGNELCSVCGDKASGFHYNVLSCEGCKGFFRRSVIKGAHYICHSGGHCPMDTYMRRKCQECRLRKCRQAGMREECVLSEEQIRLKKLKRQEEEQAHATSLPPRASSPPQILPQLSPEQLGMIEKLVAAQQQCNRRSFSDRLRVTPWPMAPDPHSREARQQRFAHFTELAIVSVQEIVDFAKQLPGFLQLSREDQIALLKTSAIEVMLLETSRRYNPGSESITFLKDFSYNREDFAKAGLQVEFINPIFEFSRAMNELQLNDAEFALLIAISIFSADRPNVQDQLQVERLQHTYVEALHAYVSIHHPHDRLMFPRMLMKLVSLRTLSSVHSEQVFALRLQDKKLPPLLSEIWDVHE
Nuclear receptor subfamily 4 group A member 2 (Homo sapiens), sequence (P43354 whole entry, looked up, the tested form may be a part): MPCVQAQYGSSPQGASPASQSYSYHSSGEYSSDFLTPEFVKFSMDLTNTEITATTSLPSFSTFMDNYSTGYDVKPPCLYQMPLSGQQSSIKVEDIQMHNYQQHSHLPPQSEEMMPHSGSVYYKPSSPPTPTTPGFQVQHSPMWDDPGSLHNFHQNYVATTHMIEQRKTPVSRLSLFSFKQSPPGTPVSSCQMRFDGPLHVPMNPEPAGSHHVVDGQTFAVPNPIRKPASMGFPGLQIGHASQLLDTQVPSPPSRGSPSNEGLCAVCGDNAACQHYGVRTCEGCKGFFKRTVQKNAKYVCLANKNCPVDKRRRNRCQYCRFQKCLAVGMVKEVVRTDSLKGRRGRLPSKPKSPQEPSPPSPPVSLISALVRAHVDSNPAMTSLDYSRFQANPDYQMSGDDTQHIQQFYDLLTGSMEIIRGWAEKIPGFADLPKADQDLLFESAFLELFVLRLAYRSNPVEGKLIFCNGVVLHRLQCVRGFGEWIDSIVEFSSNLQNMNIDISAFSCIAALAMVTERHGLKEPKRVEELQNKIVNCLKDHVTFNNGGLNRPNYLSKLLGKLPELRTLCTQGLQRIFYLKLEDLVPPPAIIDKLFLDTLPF
Cellular tumor antigen p53 (Homo sapiens), sequence (P04637 whole entry, looked up): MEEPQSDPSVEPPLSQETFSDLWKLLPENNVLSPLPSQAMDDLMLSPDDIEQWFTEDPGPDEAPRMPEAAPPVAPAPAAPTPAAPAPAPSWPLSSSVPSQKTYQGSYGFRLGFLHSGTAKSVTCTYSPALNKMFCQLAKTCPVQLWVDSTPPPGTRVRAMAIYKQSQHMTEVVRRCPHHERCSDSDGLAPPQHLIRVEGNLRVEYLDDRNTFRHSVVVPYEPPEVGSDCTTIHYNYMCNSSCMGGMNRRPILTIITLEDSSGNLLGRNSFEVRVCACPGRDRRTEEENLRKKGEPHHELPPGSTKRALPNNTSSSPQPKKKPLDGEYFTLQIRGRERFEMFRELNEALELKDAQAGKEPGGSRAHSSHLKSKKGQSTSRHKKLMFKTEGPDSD
Bile acid receptor (Homo sapiens), sequence (Q96RI1 whole entry, looked up, the tested form may be a part): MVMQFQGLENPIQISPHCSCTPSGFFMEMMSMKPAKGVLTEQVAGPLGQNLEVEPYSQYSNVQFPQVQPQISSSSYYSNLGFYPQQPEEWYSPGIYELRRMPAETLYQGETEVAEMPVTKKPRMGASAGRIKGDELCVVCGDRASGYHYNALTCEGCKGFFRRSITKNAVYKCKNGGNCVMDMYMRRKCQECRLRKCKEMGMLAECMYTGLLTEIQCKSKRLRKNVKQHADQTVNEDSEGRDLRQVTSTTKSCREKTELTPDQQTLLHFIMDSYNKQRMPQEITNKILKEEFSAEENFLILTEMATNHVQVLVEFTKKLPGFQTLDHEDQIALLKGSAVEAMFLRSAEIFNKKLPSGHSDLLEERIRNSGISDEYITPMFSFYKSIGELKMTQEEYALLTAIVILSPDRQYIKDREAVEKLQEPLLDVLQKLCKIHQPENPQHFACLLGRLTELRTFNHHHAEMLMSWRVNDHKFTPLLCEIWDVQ
Myc proto-oncogene protein (Homo sapiens), sequence (P01106 whole entry, looked up, the tested form may be a part): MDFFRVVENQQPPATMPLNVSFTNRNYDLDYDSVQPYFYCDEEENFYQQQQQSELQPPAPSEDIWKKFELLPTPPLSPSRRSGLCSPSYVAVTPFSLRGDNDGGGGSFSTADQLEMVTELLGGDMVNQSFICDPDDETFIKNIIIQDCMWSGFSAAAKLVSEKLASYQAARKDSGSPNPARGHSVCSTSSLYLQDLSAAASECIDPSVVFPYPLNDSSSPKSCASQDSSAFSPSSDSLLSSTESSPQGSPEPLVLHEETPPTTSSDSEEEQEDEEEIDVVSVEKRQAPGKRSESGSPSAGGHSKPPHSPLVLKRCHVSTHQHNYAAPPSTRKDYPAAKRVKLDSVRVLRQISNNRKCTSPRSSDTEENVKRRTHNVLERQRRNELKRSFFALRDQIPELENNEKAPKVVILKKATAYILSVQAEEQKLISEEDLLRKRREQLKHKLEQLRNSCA
Transcriptional activator Myb (Homo sapiens), sequence (P10242 whole entry, looked up): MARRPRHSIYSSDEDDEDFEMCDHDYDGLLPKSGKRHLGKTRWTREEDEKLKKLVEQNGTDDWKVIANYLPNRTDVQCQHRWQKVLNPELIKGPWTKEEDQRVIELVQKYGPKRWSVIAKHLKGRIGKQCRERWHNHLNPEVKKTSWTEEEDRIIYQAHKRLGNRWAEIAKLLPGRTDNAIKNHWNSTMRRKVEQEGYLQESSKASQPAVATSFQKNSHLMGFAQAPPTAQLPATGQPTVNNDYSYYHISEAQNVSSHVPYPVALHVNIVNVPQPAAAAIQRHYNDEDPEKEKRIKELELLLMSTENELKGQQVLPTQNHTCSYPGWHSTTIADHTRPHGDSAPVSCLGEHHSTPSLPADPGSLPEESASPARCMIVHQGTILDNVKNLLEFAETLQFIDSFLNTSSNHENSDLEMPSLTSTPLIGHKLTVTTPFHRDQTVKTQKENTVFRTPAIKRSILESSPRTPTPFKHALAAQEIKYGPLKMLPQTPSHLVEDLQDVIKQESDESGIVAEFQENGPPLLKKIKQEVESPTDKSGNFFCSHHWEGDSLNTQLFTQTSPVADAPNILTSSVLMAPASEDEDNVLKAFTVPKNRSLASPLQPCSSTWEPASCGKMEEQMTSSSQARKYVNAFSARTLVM

On to `CC(c1ccc(O)cc1)(c1ccc(O)cc1)c1ccc(O)cc1`, for which the AC50 in test [1] is 2.98 µM (active); in [5], 20.2 µM (active); in test [8], 18.9 µM (active); in test [9], 19.6 µM (active); in test [10] it was 11.1 µM (active); in [11], 11.1 µM (active). Moreover, the AC50 in test [13] is 32.6 µM (active). For the same compound, the compound was called inactive in [2], in test [3], in test [4], in test [6], in test [7] and in test [12].
As for `ClC1=C(Cl)[C@]2(Cl)[C@@H]3[C@H]4C[C@H]([C@@H]5O[C@H]45)[C@@H]3[C@@]1(Cl)C2(Cl)Cl`, the result in test [14], in [3], in test [15], in test [4], in test [5] and in test [6] was inactive. In addition, the call in test [7], in test [8], in [9], in [10], in test [11] and in test [12] was inactive. For the same compound, the result in test [13] and in [16] was inactive.
With `Clc1ccc(C(c2ccccc2Cl)C(Cl)(Cl)Cl)cc1` (centres undefined), the compound was classed as inactive in test [14], in [17], in test [18], in [2], in test [3] and in test [15]. In addition, the result in [5], in test [6], in test [7], in [8], in test [9] and in test [10] was inactive. Further, the outcome in [11] was inactive. Moreover, the AC50 in [5] is 120 µM (active); in [6] it was 107 µM (active) and 70.5 µM (active); in test [7] it was 111 µM (active); in test [9] it was 41.4 µM (active) and 39.6 µM (active) and 21.3 µM (active); in [10], 70.5 µM (active) and 104 µM (active) and 42.3 µM (active); in test [12], 20.9 µM (active). Moreover, the AC50 in test [13] was 21.3 µM (active).
Turning to `OCC(O)CO`, the compound was classed as inactive in test [14], in [1], in [18], in test [3], in test [15] and in test [5]. In addition, the result in test [6], in test [7], in test [8], in test [9], in test [10] and in test [11] was inactive.
